# About 55 (0.05%) of roughly 120,000 compounds were called active. Many of the other results were omitted from the sample, so actives are more common in it than they were. Values without a mark were called inactive. Cut-off read from the data, not from the text of the source: active = inhibition above about 25% (passing the limit was not always enough); inactive = the rest.
# System: replicative DNA helicase (DnaC/DnaB), Staphylococcus aureus
# Assay: S. aureus DnaC helicase unwinding inhibition – biochemical, fluorescence unwinding readout, primary screen (AID 485395);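 note: 0% = mean of negative control wells and 100% = mean of positive control wells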
# Conditions: purified S. aureus helicase, fluorescence unwinding assay; stronger effect = higher value; concentration not given here
row,Compound,inhibition
1,CC1CCC(C(=O)NC(C(=O)N2CCN(Cc3ccccc3)CC2)C(C)C)CC1 (stereo not drawn),0%
2,Cc1ccc(-n2nc(C)c(C(=O)N(Cc3ccccc3)C(C)C)c2-n2cccc2)cc1,22%
3,Cc1c(/C=N/NC(N)=S)c2ccccc2n1C,-2%
4,O=S1(=O)CCC(n2nnnc2-c2ccc(Cl)cc2)C1 (stereo not drawn),13%
5,Nc1cc(N)cc(C(F)(F)C(F)(F)C(F)(F)F)c1,23%
6,Cn1c(-c2ccco2)nn(C2CC(=O)C3OCC2O3)c1=S (stereo not drawn),-1%
7,NCC1CCN(Cc2ccccc2Cl)CC1,-10%
8,CC(=O)Nc1ncc(Cc2ccc(C)cc2)s1,7%
9,O=C1CCCc2c1cnn2-c1ccccc1,-10%
10,CN1CCN(C(=O)c2ccc(-c3ccc(Br)cc3)o2)CC1,-25%
11,N#Cc1c(N)nc2c(c1N)CC(=O)N2c1ccccc1,-11%
12,CCCSc1nnc(Nc2ccccc2OC)s1,-21%
13,CCSc1nnc(SCC(=O)c2ccc(OC)cc2OC)s1,-4%
14,NNC(=O)CCCc1nc2ccccc2s1,4%
15,O=C(CN1CCC(c2nc(-c3ccncc3)n[nH]2)CC1)N1CCN(c2ccccc2F)CC1,-6%
16,Cc1occc1-c1nnc(SCc2ccc(C(C)(C)C)cc2)n1N,-3%
17,COc1ccc(Cc2nn3c(C(C)(C)C)nnc3s2)cc1OC,-4%
18,COc1cc(OC)c(OC)cc1CN1CCN(c2ccccc2F)CC1,10%
19,CCN(Cc1ccc(Cl)s1)Cn1c(CO)nc2ccccc21,-6%
20,Cc1ccc2[nH]c(=O)c3cc(C(=O)N4CCCc5ccccc54)sc3c2c1,8%
21,Cc1noc(N)c1C(=O)OCc1ccc(COC(=O)c2c(C)noc2N)cc1,-28%
22,Nc1nnnn1/N=C/c1cccc(Br)c1,4%
23,COc1ccccc1/C=C1\SC(=O)N(c2ccccc2)C1=O,-8%
24,COCCN(Cc1nc2ccccc2c(=O)[nH]1)C(=O)C1=NN(c2cccc(C)c2)C(=O)CC1,4%
25,O=C(NC(c1ccccc1)c1ccccc1)C1COC2C=CC=CC2O1 (stereo not drawn),5%
26,CCn1c(CNC(=O)c2ccncc2)cc2ccccc21,7%

row,Compound,inhibition
1,Cc1ccc(C)c(OC(=O)NC(C)(C(F)(F)F)C(F)(F)F)c1C,1%
2,COc1cc(C)c2c(=O)c(-c3csc(C)n3)coc2c1,-19%
3,N#Cc1cccc(OCC(=O)NCC(F)(F)F)c1,12%
4,CCC(Sc1nnc(-c2cc3occc3n2C)n1-c1ccccc1C)C(=O)Nc1ccc(C)cc1 (stereo not drawn),10%
5,COc1ccc(/C=C2\Oc3ccccc3N(CC(=O)N3CCOCC3)C2=O)cc1,5%
6,Cc1nc(-c2cccs2)sc1C(=O)Nc1ccccc1,-5%
7,CCOC(=O)c1cnc2c(C)c(C)ccc2c1NCCCN(C)C,65% (active)
8,Cc1ccc(O)c(NC(=O)c2cccs2)c1,8%
9,NS(=O)(=O)c1ccc(CNC(=O)c2cccc3cccnc23)cc1,-13%
10,COC(=O)N/N=C(\C)c1ccc2c(c1)Nc1ccccc1S2,8%
11,COc1ccc(NC(=O)c2ccoc2COc2ccc(C)cc2)cc1,0%
12,Cc1nn(Cc2ccc(Cl)cc2)c(C)c1NC(=O)COCc1cc(-c2cccs2)on1,-15%
13,CCc1ccc(C(=O)C(C)Sc2nnc(-c3ccccc3)o2)cc1 (stereo not drawn),-5%
14,Cc1ccc(OCCn2cc(/C=C3/C(=O)Nc4cc(Cl)ccc43)c3ccccc32)cc1C,-483%
15,O=C(N/N=C/c1c(-c2ccccc2)nc2sccn12)c1ccc2ccccc2n1,15%
16,CC(C)c1ccc(N=Cc2cccs2)cc1,21%
17,CCCNc1cc(C)nc2nc(-c3ccc(OC)cc3)nn12,12%
18,CC1Nc2ccc(C(=O)N3CCC4(CC3)OCCO4)cc2NC1=O (stereo not drawn),34%
19,Cc1ccc(SCc2nnc(-c3c(-c4ccccc4)noc3C)o2)cc1C,-11%
20,CCC(=O)Nc1ccc(-c2cn3cccnc3n2)cc1,5%
21,Cc1cc(F)ccc1S(=O)(=O)Nc1ccccc1C(=O)OCC(=O)N1CCCC1=O,4%
22,COCCNC(=O)Cn1cc(/C=C2\C(=O)NC(=O)N(C3CCCCC3)C2=O)c2ccccc21,-31%
23,CCOc1ccc(NC(=O)Cn2c(=O)n(CC(=O)NC3CCCC3)c(=O)c3ccccc32)cc1,-11%
24,Cc1nc2cc(N=Cc3ccc(Cl)cc3)ccc2n1Cc1ccccc1,10%
25,O=C(O)c1cccc(N2C(=O)/C(=C\c3ccc4c(c3)OCO4)SC2=S)c1,15%
26,COc1ccc(C)cc1NC(=O)CSC1CCCC1,-1%

row,Compound,inhibition
1,O=C(NCC1CCCO1)c1ccc2c(=O)n3c(nc2c1)CCCCC3 (stereo not drawn),2%
2,CCNC(=O)C1CCN(c2ncnc3c2nc2n3CCCCC2)CC1,-22%
3,CC1CC(=O)Nc2ccccc2N1C(=O)CSc1ccc2c(c1)OCCCO2 (stereo not drawn),15%
4,CCOC(=O)c1c(CN2CCN(CC#N)CC2)n(-c2ccccc2)c2ccc(O)cc12,-1%
5,COc1ccc(/C=N/N2C(=O)c3ccccc3C2=O)cc1OC,-16%
6,Cc1cn2ccccc2c1P(=Nc1ccccc1)(N1CCOCC1)N1CCOCC1,7%
7,COc1ccc(NC(=O)CCCn2nnc3ccccc3c2=O)cc1,-14%
8,COc1ccc(C(=O)CSC2=C(C#N)C(C)(C)C(C#N)=C(N)N2)cc1,-9%
9,CC(C)Cc1nnc(N)s1,5%
10,COc1ccc2c(=O)c(-c3ccc(F)cc3)coc2c1,0%
11,CC(=O)Nc1ccc(NC2SC(=O)NC2=O)cc1 (stereo not drawn),7%
12,CN1C2=C(C(=O)CCC2)C(c2ccc(O)c(Cl)c2)C2=C1CCCC2=O,10%
13,COC(CNC(=O)C1CCC(CNS(=O)(=O)c2ccc(C)cc2)CC1)OC (stereo not drawn),9%
14,CN1C/C(=C/c2ccc3c(c2)OCCO3)C(=O)/C(=C/c2ccc3c(c2)OCCO3)C1,8%
15,CCN(C(=O)Cc1noc2ccccc12)c1cc(OC)ccc1OC,9%
16,COC(=O)c1c(Cn2cc(Br)ccc2=O)nc2ccccc2c1C,0%
17,Cc1[nH]c2ccccc2c1SCCNC(=O)C(C)C,-17%
18,O=C(O)c1cccc(S(=O)(=O)NCC(F)(F)F)c1,18%
19,COc1ccc(C(CC(=O)O)NS(=O)(=O)c2ccccc2F)cc1OC (stereo not drawn),-3%
20,Cc1cc(C)cc(NC(=O)N2CCC3(CC2)OCCO3)c1,24%
21,Cc1ccc(-c2nc(C#N)c(NCc3ccc4c(c3)OCO4)o2)cc1,5%
22,Cc1nc(Nc2nc3ccccc3o2)ncc1C(=O)Nc1ccccc1,24%
23,Cc1nc2ncnn2c(C)c1CCC(=O)N(Cc1cccnc1)c1ccc2c(c1)OCO2,-82%
24,NC(=O)COC(=O)/C=C/c1ccc(S(=O)(=O)N2CCOCC2)cc1,-10%
25,O=C(OC1CSC1)c1cccs1,-1%
26,Clc1cccc2c(N3CCN(Cc4ccccc4)CC3)cnnc12,17%

row,Compound,inhibition
1,Cc1nn(CC(=O)NCCc2ccccc2)c(=O)c2cc3occc3n12,8%
2,COc1cccc(C2NC(=O)NC(C)=C2C(=O)c2ccccc2)c1 (stereo not drawn),-13%
3,COc1ccc(S(=O)(=O)NCCn2ccc3ccccc32)cc1,-14%
4,CCOc1ccc(CCNC(=O)Nc2ccc(C)c(C)c2)cc1OCC,-3%
5,CC(C)N(C(=O)CSc1nnc2sc3ccccc3n12)C(C)C,7%
6,CC1(C)C=C(C(=O)N2CCCCC2)C(C)(C)N1,5%
7,CCn1nc(C(=O)OCCCCN2C(=O)c3ccccc3C2=O)c2ccccc2c1=O,-20%
8,CCOc1ccc(-n2c(CSc3nc(C)cc(C)n3)nnc2SC)cc1,27%
9,O=C1NC(c2ccccn2)Nc2sc3c(c21)CCCC3 (stereo not drawn),9%
10,CC1=C(C(=O)NCCC(C)C)C2(CCC(C)CC2)OC1=O (stereo not drawn),1%
11,CC(Sc1nncn1C)C(=O)NCCC1=CCCCC1 (stereo not drawn),9%
12,CC1CC(C)CN(C(=O)c2ccc3c(c2)N(C)C(=O)/C(=C/c2cccc(Cl)c2)S3)C1 (stereo not drawn),-10%
13,O=C(Nc1cccc(C(F)(F)F)c1)/C(=C\c1cccnc1)NC(=O)c1cccs1,-22%
14,O=C(COC(=O)c1ccc(N2CCCC2=O)cc1)c1ccc(OC(F)F)cc1,-5%
15,Cn1cc(SC(=N)N)c2ccccc21,-12%
16,NC(=O)CN1CCN(Cc2cccc3ccccc23)CC1,3%
17,CCOC(=O)c1c2c(n(-c3ccccc3)c1N)OC(=N)C(C#N)C2c1ccc(Br)cc1 (stereo not drawn),-19%
18,CCc1cccc2c(C3=Nn4cnnc4SC3c3ccccc3)c[nH]c12 (stereo not drawn),16%
19,CCS(=O)(=O)N1CCC(C(=O)OCC(=O)c2cc(C)n(C(C)C)c2C)CC1,-5%
20,Cc1c(/C=C(\C#N)C(=O)O)cc(C#N)n1C,-11%
21,Nc1c(C(=O)Nc2ccccc2C(F)(F)F)sc2[nH]c(=O)c(C(=O)O)cc12,15%
22,COc1ccc(/C=C2\Oc3cc(OC(=O)c4ccc(F)cc4)ccc3C2=O)cc1,5%
23,NC(=O)C1CCN(C(=O)CSCc2ccc(Br)cc2)CC1,5%
24,CC1=Nc2nc(N3CC(C)OC(C)C3)c(C#N)c3c4c(nc(c23)N1)N(c1ccccc1)C(=O)C4 (stereo not drawn),54% (active)
25,COc1ccc(N2CCN(c3nc(N)c4c(N)nc5c(c4c3C#N)CC(=O)N5C)CC2)cc1,9%

# Reference: PubChem BioAssay AID485395 (ICCB-Longwood Screening Facility, Harvard Medical School, 2010)
